# Data taken from PubChem BioAssay AID1159580 (chemical genetic matrix, 2015).
# Screen size: about 5,500 compounds; about 2,000 (36%) were called active. Roughly 18% stayed inconclusive and do not appear here. This is one part of the list. Unmarked numbers belong to inactive results. No stated cut-off is given here; in the data, active means normalized growth mostly below about 0.91 (no sharp cut-off); inconclusive means no clear call, values can overlap the other calls; inactive means mostly above about 0.92.
# Experiment: chemical genetic growth profiling, strain panel (AID 1159580);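 further: tested at 20 µM; growth read once vehicle control cultures reached saturation at 30 °C; 1 = growth at the plate median or of vehicle wells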
# Conditions: growth OD
smiles,measurement,setting,value
Cc1c(Cl)cccc1Nc1ccccc1C(=O)O,normalized growth,"S. cerevisiae deletion strains, locus YJR075W, strain HOC1, stronger effect = lower value",0.852 (active)
same,normalized growth,"S. cerevisiae deletion strains, locus YKL009W, strain mrt4, stronger effect = lower value",0.788 (active)
same,normalized growth,"S. cerevisiae deletion strains, locus YKL068W, stronger effect = lower value",0.954
same,normalized growth,"S. cerevisiae deletion strains, locus YKL085W, strain MDH1 (second series), stronger effect = lower value",0.922 (active)
same,normalized growth,"S. cerevisiae deletion strains, locus YKL085W, strain MDH1, stronger effect = lower value",0.922 (active)
same,normalized growth,"S. cerevisiae deletion strains, locus YKL160W, strain elf1, stronger effect = lower value",0.764 (active)
same,normalized growth,"S. cerevisiae deletion strains, locus YKL190W, strain CNB1, stronger effect = lower value",0.863 (active)
same,normalized growth,"S. cerevisiae deletion strains, locus YKR001C, strain vps1, stronger effect = lower value",0.52 (active)
same,normalized growth,"S. cerevisiae deletion strains, locus YKR026C, strain gcn3, stronger effect = lower value",0.79 (active)
same,normalized growth,"S. cerevisiae deletion strains, locus YKR091W, strain srl3, stronger effect = lower value",0.829 (active)
same,normalized growth,"S. cerevisiae deletion strains, locus YLL001W, strain dnm1, stronger effect = lower value",0.814 (active)
same,normalized growth,"S. cerevisiae deletion strains, locus YLL026W, stronger effect = lower value",0.831 (active)
same,normalized growth,"S. cerevisiae deletion strains, locus YLL041C, strain sdh2, stronger effect = lower value",0.818 (active)
same,normalized growth,"S. cerevisiae deletion strains, locus YLR027C, strain aat2, stronger effect = lower value",0.819 (active)
same,normalized growth,"S. cerevisiae deletion strains, locus YLR039C, strain RIC1, stronger effect = lower value",0.537 (active)
same,normalized growth,"S. cerevisiae deletion strains, locus YLR058C, strain SHM2, stronger effect = lower value",0.849 (active)
same,normalized growth,"S. cerevisiae deletion strains, locus YLR102C, strain apc9, stronger effect = lower value",0.788 (active)
same,normalized growth,"S. cerevisiae deletion strains, locus YLR113W, strain HOG1, stronger effect = lower value",0.566 (active)
same,normalized growth,"S. cerevisiae deletion strains, locus YLR221C, strain rsa3, stronger effect = lower value",0.777 (active)
same,normalized growth,"S. cerevisiae deletion strains, locus YLR258W, strain gsy2, stronger effect = lower value",0.831 (active)
same,normalized growth,"S. cerevisiae deletion strains, locus YLR262C, strain YPT6 (second series), stronger effect = lower value",0.48 (active)
same,normalized growth,"S. cerevisiae deletion strains, locus YLR262C, strain YPT6, stronger effect = lower value",0.491 (active)
same,normalized growth,"S. cerevisiae deletion strains, locus YLR268W, strain sec22, stronger effect = lower value",0.724 (active)
same,normalized growth,"S. cerevisiae deletion strains, locus YLR320W, strain mms22, stronger effect = lower value",0.59 (active)
same,normalized growth,"S. cerevisiae deletion strains, locus YLR330W, strain CHS5, stronger effect = lower value",0.82 (active)
same,normalized growth,"S. cerevisiae deletion strains, locus YLR342W, strain FKS1 (second series), stronger effect = lower value",0.671 (active)
same,normalized growth,"S. cerevisiae deletion strains, locus YLR342W, strain FKS1, stronger effect = lower value",0.795 (active)
same,normalized growth,"S. cerevisiae deletion strains, locus YLR357W, strain rsc2, stronger effect = lower value",0.93
same,normalized growth,"S. cerevisiae deletion strains, locus YLR370C, strain arc18, stronger effect = lower value",0.808 (active)
same,normalized growth,"S. cerevisiae deletion strains, locus YLR371W, strain rom2, stronger effect = lower value",0.838 (active)
same,normalized growth,"S. cerevisiae deletion strains, locus YLR384C, strain iki3, stronger effect = lower value",0.832 (active)
same,normalized growth,"S. cerevisiae deletion strains, locus YLR418C, strain cdc73, stronger effect = lower value",0.591 (active)
same,normalized growth,"S. cerevisiae deletion strains, locus YML016C, strain PPZ1, stronger effect = lower value",0.857 (active)
same,normalized growth,"S. cerevisiae deletion strains, locus YML032C, strain rad52, stronger effect = lower value",0.792 (active)
same,normalized growth,"S. cerevisiae deletion strains, locus YML120C, strain ndi1, stronger effect = lower value",0.723 (active)
same,normalized growth,"S. cerevisiae deletion strains, locus YML124C, strain tub3, stronger effect = lower value",0.787 (active)
same,normalized growth,"S. cerevisiae deletion strains, locus YMR058W, strain fet3, stronger effect = lower value",0.79 (active)
same,normalized growth,"S. cerevisiae deletion strains, locus YMR078C, strain ctf18, stronger effect = lower value",0.761 (active)
same,normalized growth,"S. cerevisiae deletion strains, locus YMR125W, strain sto1, stronger effect = lower value",0.781 (active)
same,normalized growth,"S. cerevisiae deletion strains, locus YMR129W, stronger effect = lower value",0.823 (active)
same,normalized growth,"S. cerevisiae deletion strains, locus YMR205C, strain PFK2, stronger effect = lower value",0.673 (active)
same,normalized growth,"S. cerevisiae deletion strains, locus YMR223W, strain ubp8, stronger effect = lower value",0.795 (active)
same,normalized growth,"S. cerevisiae deletion strains, locus YMR231W, strain pep5, stronger effect = lower value",0.813 (active)
same,normalized growth,"S. cerevisiae deletion strains, locus YMR263W, strain SAP30, stronger effect = lower value",0.824 (active)
same,normalized growth,"S. cerevisiae deletion strains, locus YMR307W, strain GAS1, stronger effect = lower value",0.557 (active)
same,normalized growth,"S. cerevisiae deletion strains, locus YNL067W, strain RPL9B, stronger effect = lower value",0.846 (active)
same,normalized growth,"S. cerevisiae deletion strains, locus YNL071W, strain lat1, stronger effect = lower value",0.569 (active)
same,normalized growth,"S. cerevisiae deletion strains, locus YNL153C, strain GIM3, stronger effect = lower value",0.849 (active)
same,normalized growth,"S. cerevisiae deletion strains, locus YNL183C, strain NPR1, stronger effect = lower value",0.641 (active)
same,normalized growth,"S. cerevisiae deletion strains, locus YNL209W, strain ssb2, stronger effect = lower value",0.869 (active)
same,normalized growth,"S. cerevisiae deletion strains, locus YNL233W, strain BNI4, stronger effect = lower value",0.797 (active)
same,normalized growth,"S. cerevisiae deletion strains, locus YNL248C, strain rpa49, stronger effect = lower value",0.886 (active)
same,normalized growth,"S. cerevisiae deletion strains, locus YNL250W, strain rad50, stronger effect = lower value",0.941
same,normalized growth,"S. cerevisiae deletion strains, locus YNL271C, strain bni1, stronger effect = lower value",0.919 (active)
same,normalized growth,"S. cerevisiae deletion strains, locus YNL298W, strain CLA4, stronger effect = lower value",0.842 (active)
same,normalized growth,"S. cerevisiae deletion strains, locus YNL307C, strain MCK1, stronger effect = lower value",0.437 (active)
same,normalized growth,"S. cerevisiae deletion strains, locus YNL322C, strain KRE1 (second series), stronger effect = lower value",0.856 (active)
same,normalized growth,"S. cerevisiae deletion strains, locus YNL322C, strain KRE1, stronger effect = lower value",0.876 (active)
same,normalized growth,"S. cerevisiae deletion strains, locus YNR049C, strain mso1, stronger effect = lower value",0.822 (active)
same,normalized growth,"S. cerevisiae deletion strains, locus YNR052C, strain pop2, stronger effect = lower value",0.821 (active)
same,normalized growth,"S. cerevisiae deletion strains, locus YOL006C, strain TOP1, stronger effect = lower value",0.656
same,normalized growth,"S. cerevisiae deletion strains, locus YOL012C, strain htz1",0.632
same,normalized growth,"S. cerevisiae deletion strains, locus YOL147C, strain pex11, stronger effect = lower value",0.765 (active)
same,normalized growth,"S. cerevisiae deletion strains, locus YOR001W, strain rrp6, stronger effect = lower value",0.8 (active)
same,normalized growth,"S. cerevisiae deletion strains, locus YOR061W, strain CKA2, stronger effect = lower value",0.852 (active)
same,normalized growth,"S. cerevisiae deletion strains, locus YOR069W, strain VPS5, stronger effect = lower value",0.864 (active)
same,normalized growth,"S. cerevisiae deletion strains, locus YOR070C, strain gyp1, stronger effect = lower value",0.802 (active)
same,normalized growth,"S. cerevisiae deletion strains, locus YOR080W, strain dia2, stronger effect = lower value",0.855 (active)
same,normalized growth,"S. cerevisiae deletion strains, locus YOR083W, strain WHI5, stronger effect = lower value",0.767 (active)
same,normalized growth,"S. cerevisiae deletion strains, locus YOR106W, strain vam3, stronger effect = lower value",0.745 (active)
same,normalized growth,"S. cerevisiae deletion strains, locus YOR136W, strain idh2, stronger effect = lower value",0.893 (active)
same,normalized growth,"S. cerevisiae deletion strains, locus YOR144C, strain elg1, stronger effect = lower value",0.812 (active)
same,normalized growth,"S. cerevisiae deletion strains, locus YOR184W, strain ser1, stronger effect = lower value",0.578 (active)
same,normalized growth,"S. cerevisiae deletion strains, locus YOR231W, strain MKK1, stronger effect = lower value",0.644 (active)
same,normalized growth,"S. cerevisiae deletion strains, locus YOR265W, strain rbl2, stronger effect = lower value",0.828 (active)
same,normalized growth,"S. cerevisiae deletion strains, locus YOR270C, strain vph1, stronger effect = lower value",0.565 (active)
same,normalized growth,"S. cerevisiae deletion strains, locus YOR290C, strain snf2, stronger effect = lower value",0.716 (active)
same,normalized growth,"S. cerevisiae deletion strains, locus YOR316C, strain cot1, stronger effect = lower value",0.79 (active)
same,normalized growth,"S. cerevisiae deletion strains, locus YPL051W, strain arl3, stronger effect = lower value",0.656 (active)
same,normalized growth,"S. cerevisiae deletion strains, locus YPL055C, strain LGE1, stronger effect = lower value",0.794
same,normalized growth,"S. cerevisiae deletion strains, locus YPL078C, strain atp4, stronger effect = lower value",0.646 (active)
same,normalized growth,"S. cerevisiae deletion strains, locus YPL106C, strain sse1, stronger effect = lower value",0.985
same,normalized growth,"S. cerevisiae deletion strains, locus YPL240C, strain hsp82, stronger effect = lower value",0.831 (active)
same,normalized growth,"S. cerevisiae deletion strains, locus YPL241C, strain CIN2, stronger effect = lower value",0.852 (active)
same,normalized growth,"S. cerevisiae deletion strains, locus YPL256C, strain CLN2, stronger effect = lower value",0.643 (active)
same,normalized growth,"S. cerevisiae deletion strains, locus YPR119W, strain clb2, stronger effect = lower value",0.779 (active)
same,normalized growth,"S. cerevisiae deletion strains, locus YPR141C, strain kar3, stronger effect = lower value",0.95
same,normalized growth,"S. cerevisiae deletion strains, locus YPR163C, strain tif3, stronger effect = lower value",0.784 (active)
same,normalized growth,"S. cerevisiae deletion strains, locus YPR167C, strain met16, stronger effect = lower value",0.805 (active)
same,normalized growth,"S. cerevisiae deletion strains, strain wtn01, stronger effect = lower value",0.8 (active)
same,normalized growth,"S. cerevisiae strains, strain wild type, stronger effect = lower value",0.857 (active)
